Hits are enriched below; roughly 19% of the tested compounds scored in any of these assays.
IL1B secr inh: inflammasome signaling inhibition, IL-1 beta readout. THP-1 LPS/ATP IL-1B secretion, AlphaLISA, 16 h; hits give low values. activity change, % at 57.5 µM. actives 4.7% (n = 360,000). AID 743279; in the data active = activity change below about -50%; inconclusive = mostly about -30% to -49%
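Secreted IL-1B measured by AlphaLISA bead assay after 16 h compound exposure of THP-1 cells; compounds (final up to 57.5 uM) added 1 h before LPS (250 ng/mL) and ATP (1.25 mM) stimulation; lower signal means less secretion.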
DT40 TDP1 CPT: growth inhibition of DT40 Tdp1-/-;hTDP1 cells with camptothecin (screen for TDP1 inhibitors); Potency, µM (top dose mostly 46.2 µM), actives largely listed as inhibitors; chicken DT40 Tdp1-/-;hTDP1 cells + 20 nM CPT, ATP luminescence, 48 h; actives 12% (n = 420,000); note: nearly all actives have a fitted effect of over 55% in size
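Chicken DT40 Tdp1-/- cells stably complemented with human TDP1 were seeded at 400 cells/well in medium containing 20 nM camptothecin, exposed to pin-transferred compounds, and grown at 37 °C for at least 48 hr. Viability was read as ATP luminescence.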
HT1080NT lethal: kills 2HG-producing HT-1080-NT fibrosarcoma cells | Potency, µM (doses to about 46.1 µM), most hits filed as cytotoxic | HT-1080-NT fibrosarcoma viability, CellTiter-Glo ATP luminescence, 48 h | actives 1.6% (n = 360,000);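 note: NT is the 2HG producing partner of a matched IDH1 knockdown line; nearly all actives have a fitted effect of over 55% in size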
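Toxicity toward the 2HG-producing NT line was scored as %Activity, normalised to DMSO and no-cell wells, from CellTiter-Glo luminescence after 48 hours' treatment.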
TDP1 cell noCPT: qHTS for Inhibitors of human tyrosyl-DNA phosphodiesterase 1 (TDP1): qHTS in cells in absence of CPT | DT40 Tdp1-/- hTDP1 cells, no CPT, ATP luminescence, 48 h | Potency, µM (doses to about 46.2 µM), usual class: inhibitors | actives 15% (n = 420,000) | AID 686978, 2013; note: nearly all actives have a fitted effect of over 55% in size
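Seeded 400 DT40-hTDP1 cells/well (vehicle DMSO, no 20 nM CPT); pinned compounds; ≥48 hr at 37 °C; CellTiter-Glo luminescence as viability measure.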
HT1080 IDH1KD tx: kills HT-1080 cells with IDH1 knockdown | HT-1080 IDH1 knockdown viability, ATP luminescence, 48 h | AID 686971 | actives 2% (n = 360,000) | Potency, µM (highest dose often 46.1 µM), usual class: cytotoxic
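In this qHTS, HT-1080 cells depleted of IDH1 are exposed for 48 h at 37 °C to compound titrations. Toxicity is scored from CellTiter-Glo luminescence, with DMSO as full viability and medium alone as none.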
Hits are given with their value; 0 = inactive; ? = inconclusive; - = no result shown; ! = a repeat was not active; [ ] = dose if it differs, or a comment. Unless noted, calls come from the whole dose curve; as a rule, active = well fitted curve in the direction sought with a large enough effect; inconclusive = small, poorly fitted or top-dose-only effect, or another doubt; inactive = no such curve, though single readings can be large; an effect the other way counts as inactive or inconclusive.

SMILES | IL1B secr inh | DT40 TDP1 CPT | HT1080NT lethal | TDP1 cell noCPT | HT1080 IDH1KD tx
CCOc1ccc(CNC(=O)Cn2cc3c(n2)-c2c(oc(C(=O)N4CCOCC4)c2C)CC3)cc1 | - | ? | - | 20.6µM | -
CCn1c(C)nc2cc(C(=O)N3N=C(CCOC)CC3(O)C(F)(F)F)ccc21 (stereo not drawn) | 0 | 0 | 0 | 0 | 0
CCCOc1ccc(/C=N/Nc2cccc([N+](=O)[O-])c2)c(O)c1 | -96.5 | ? | 14.6µM | ? | 13µM
COc1ccc(CN2CCOc3ccc(C(O)c4cccnc4)cc3C2)c(OC)c1OC (stereo not drawn) | - | 0[9.04 µM] | - | 0 | -
Cc1cc(C)nc(NC(=O)c2c(-c3c(Cl)cccc3Cl)noc2C)n1 | 0 | 0 | 0 | ? | 0
COc1ccccc1NS(=O)(=O)c1cccc(NC(=O)c2cncc(Br)c2)c1 | 0 | ? | ? | 18µM | ?
O=C(NCCN1CCOCC1)c1cc(-c2ccccc2)nc2ccccc12 | 0 | 0 | 0 | ? | 0
CCNC(=S)Nc1ccc(Cl)c(C(F)(F)F)c1 | 0 | 0 | 0 | 23µM | 0
CCCSc1nsc(NC(=O)Nc2ccc(F)cc2F)n1 | 0 | 5.17µM | ? | 4.11µM | 0
CCc1nc2c(OCc3ccc(OC(F)F)cc3)cccn2c1N(C)C(=O)c1ccc(OC)cc1 | 0 | 18µM | ? | 13µM | ?
Brc1csc(CN2CCc3nc(Nc4ccccc4)ncc3C2)c1 | - | 21µM | - | 23µM | -
CN(C(=O)C1CCN(S(=O)(=O)c2ccccc2)CC1)c1c(N)n(Cc2ccccc2)c(=O)[nH]c1=O | 0 | 0 | 0 | 0 | 0
O=C(NNC1=NC2(CCCC2)Cc2ccccc21)c1ccncc1 | 0 | 0 | 0 | 0 | 0
Cc1cc(C)cc(OCC(=O)Nc2ccc(N3CCCC3)cc2)c1 | 0 | ? | 0 | 0 | 0
COc1ccc(C)cc1S(=O)(=O)N1CCN(C(=O)c2ncoc2-c2ccc(C)cc2)CC1 | -53 | 0 | 0 | 0 | 0
COC(=O)c1c(C)oc2ccc(N(C(=O)c3ccncc3)S(=O)(=O)c3ccc(OC)cc3)cc12 | - | 0.58µM | - | 0.52µM | -
O=C(O)c1cccc2c1C(=O)c1ccccc1C2=O | 0 | 0 | ? | 0 | 0
CC(NC(=O)C1CCOCC1)c1nnc2n1CCN(Cc1ccc3cccnc3c1)CC2 (stereo not drawn) | - | 0 | - | 0 | -
COCCn1c(SCC(=O)Nc2cc(C)on2)nnc1-c1ccccc1 | 0 | 0 | 0 | 0 | 0
O=C(/C=C/c1ccco1)OCC(=O)N1CCCCC1 | 0 | 0 | 0 | 0 | 0
CCC1=C(c2ccc(OC)cc2)CCC(C(=O)O)C1C (stereo not drawn) | 0 | 0 | 0 | 0 | 0
COc1ccc(CNC(=O)c2cc3ccccc3oc2=O)cc1 | 0 | 0 | 0 | 0 | 0
COc1ccc(C(=O)N2c3ccc(F)cc3CCC2C)cc1OC (stereo not drawn) | 0 | ? | 0 | ? | 0
COc1ccc(C(=O)c2cc(C(C)=O)c(Nc3ccccc3)s2)cc1 | ? | ? | ? | 25.9µM | ?
O=C(Cc1ccccc1F)Nc1ccc(S(=O)(=O)N2CCCC2)cc1 | -50.7 | ? | 0 | 0 | 0
SMILES | IL1B secr inh | DT40 TDP1 CPT | HT1080NT lethal | TDP1 cell noCPT | HT1080 IDH1KD tx
COc1ccc(C(=O)Nc2cc([N+](=O)[O-])ccc2N2CCCC2)cc1 | 0 | 0 | 0 | 0 | 0
Cc1ccc(C(C)C)cc1OCC(=O)NCCCn1ccnc1 | 0 | ? | 0 | 23.1µM | 0
COc1ccc(N2CCN(C(=O)C3CCN(C(=O)c4cccc(Cl)c4)CC3)CC2)cc1 | 0 | ? | 0 | ? | 0
O=C(c1[nH]c(C(F)(F)F)nc1-c1ccccc1)N1CCOCC1 | 0 | 0 | 0 | 0 | 0
COC(=O)C1C=CC(OC2OC(COC(C)=O)C(OC(C)=O)C(OC(C)=O)C2OC(C)=O)n2c(=O)n(-c3ccccc3)c(=O)n21 (stereo not drawn) | 0 | 0.73µM | ? | 0.82µM | 5.8µM
CC1=C(CCN2CCN(C3CCCC3)C(CCO)C2)C(C)(C)CCC1 (stereo not drawn) | 0 | 21µM | 0 | ? | 0
COC(=O)c1ccc(-c2ccc(/C=N/N3C(=O)C4C5C=CC(C6CC56)C4C3=O)o2)cc1 (stereo not drawn) | -57 | ? | 0 | 18µM | 0
O=C(CN1CCCc2ccccc21)N/N=C/c1ccccc1 | 0 | ? | 0 | 16.4µM | 0
COc1ccccc1N=Nc1[nH]c2ccc(C)cc2c1O | 0 | 0 | 0 | ? | 0
Cn1nc(C(=O)N2CCN(c3ccc(F)cc3)CC2)c2c1-c1ccccc1SC2 | - | 0 | - | 0 | -
C=CCn1c(=O)c2ccccc2n2c(SC(C)C(=O)Nc3nc(-c4ccccc4)cs3)nnc12 (stereo not drawn) | 0 | 9.2µM | 0 | 3.7µM | 0
COc1ccccc1OCC(=O)N/N=C(\C)c1ccc2ccccc2c1 | 0 | ? | ? | ? | ?
CCOC(=O)N1CCN(C2CCCN(C(=O)c3cccc(N(C)C)c3)C2)CC1 (stereo not drawn) | 0 | 0 | 0 | ? | 0
COc1ccc(NCc2nnc(SCc3ccc(Cl)cc3)n2-c2ccccc2)cc1 | -52.6 | ? | ? | 18.4µM | 0
CCCS(=O)(=O)c1nc(S(=O)(=O)c2ccc(C)cc2)c(NCc2ccccc2Cl)s1 | - | 0 | - | 0 | -
CCCCCCOC(=O)c1ccccc1NC(=O)/C=C/C(=O)O | -100 | 16µM | 0 | ? | 0
CCc1ccccc1NC(=O)CSc1ncc2c(n1)-c1ccccc1N(Cc1ccc(C)cc1)S2(=O)=O | - | 0 | - | 0 | -
CCOc1cc(C(=O)N2CCC(CC3CC(c4ccc(Cl)cc4)=NO3)(C(=O)NCC3CCCCC3)CC2)cc(OCC)c1OCC (stereo not drawn) | ? | 23µM | 0 | 18µM | 0
COc1ccc(CN(C(=O)c2ccc3c(c2)OCCO3)C(C(=O)NC2CCCCC2)c2ccc3ncccc3c2)cc1 (stereo not drawn) | 0 | ? | 0 | 18µM | 0[9.24 µM]
CC(Nc1oc(-c2ccc(COc3ccccc3)o2)nc1C#N)c1ccccc1 (stereo not drawn) | - | 6.5µM | - | 9.2µM | -
COc1ccc(-n2ccnc2SCC(=O)c2c(N)n(C3CC3)c(=O)[nH]c2=O)cc1 | 0 | 0 | 0 | 0 | 0
Cc1ccc(/C=C2\SC(=S)N(CCCC(=O)Nc3cccc(C(=O)O)c3)C2=O)cc1 | 0 | 0 | 0 | 0 | 0
O=C(Nc1ccc(F)c(Cl)c1)c1csc([C@H]2C[C@H](O)[C@@H](CO)O2)n1 | 0 | 21µM | 0 | ? | 0
COc1ccccc1CCc1nc2ccccc2n1C1CCN(C(=O)c2cc(C)nn2C)CC1 | - | 0[9.04 µM] | - | 0 | -
